Measured values from PubChem BioAssay AID1159580 (chemical genetic matrix, 2015).
In all, about 5,500 compounds went through this assay and about 2,000 (36%) were called active. About 18% were inconclusive and are not listed. No stated cut-off is given here; in the data, active means normalized growth mostly below about 0.91 (no sharp cut-off); inconclusive means no clear call, values can overlap the other calls; inactive means mostly above about 0.92. Some of the results follow.

Test: chemical genetic growth profiling, strain panel (AID 1159580);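 further: tested at 20 µM; growth read once vehicle control cultures reached saturation at 30 °C; 1 = growth at the plate median or of vehicle wells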
Details: growth OD
[1] = S. cerevisiae deletion strains, locus YAL013W, strain DEP1, stronger effect = lower value
[2] = S. cerevisiae deletion strains, locus YPL241C, strain CIN2, stronger effect = lower value

Measured: normalized growth

Cc1onc(-c2c(Cl)cccc2Cl)c1NC(=O)O/N=C\c1ccc(N(C)C)cc1
inactive: S. cerevisiae deletion strains, locus YBR229C, strain ROT2, stronger effect = lower value 0.975 | S. cerevisiae deletion strains, locus YCL061C, strain MRC1, stronger effect = lower value 0.994 | S. cerevisiae deletion strains, locus YDL101C, strain DUN1, stronger effect = lower value 0.978 | S. cerevisiae deletion strains, locus YHR087W, strain rtc3, stronger effect = lower value 1.02 | S. cerevisiae deletion strains, locus YJR075W, strain HOC1, stronger effect = lower value 1.04 | S. cerevisiae deletion strains, locus YLR039C, strain RIC1, stronger effect = lower value 0.865 | S. cerevisiae deletion strains, locus YLR058C, strain SHM2 (second series), stronger effect = lower value 0.992 | S. cerevisiae deletion strains, locus YLR262C, strain YPT6, stronger effect = lower value 0.956 | S. cerevisiae deletion strains, locus YMR219W, strain ESC1, stronger effect = lower value 1.02 | S. cerevisiae deletion strains, locus YNL322C, strain KRE1, stronger effect = lower value 0.962 | S. cerevisiae deletion strains, locus YPR135W, strain CTF4, stronger effect = lower value 0.698 | S. cerevisiae strains, strain wild type, stronger effect = lower value 0.956
active: [1] 0.807 | S. cerevisiae deletion strains, locus YDR150W, strain NUM1, stronger effect = lower value 0.693 | S. cerevisiae deletion strains, locus YEL061C, strain CIN8, stronger effect = lower value 0.338 | S. cerevisiae deletion strains, locus YGR078C, strain PAC10, stronger effect = lower value 0.861 | S. cerevisiae deletion strains, locus YHR030C, strain SLT2, stronger effect = lower value 0.12 | S. cerevisiae deletion strains, locus YJR043C, strain POL32, stronger effect = lower value 0.769 | S. cerevisiae deletion strains, locus YLR085C, strain ARP6, stronger effect = lower value 0.0906 | S. cerevisiae deletion strains, locus YML094W, strain GIM5, stronger effect = lower value 0.152 | S. cerevisiae deletion strains, locus YMR263W, strain SAP30, stronger effect = lower value 0.78 | S. cerevisiae deletion strains, locus YNL153C, strain GIM3, stronger effect = lower value 0.907 | S. cerevisiae deletion strains, locus YNL298W, strain CLA4 (second series), stronger effect = lower value 0.266 | S. cerevisiae deletion strains, locus YNR030W, strain Alg12, stronger effect = lower value 0.357 | S. cerevisiae deletion strains, locus YOL006C, strain TOP1, stronger effect = lower value 0.25 | S. cerevisiae deletion strains, locus YPL055C, strain LGE1, stronger effect = lower value 0.624 | [2] 0.44

CC[C@@H](C)[C@H]1O[C@]2(CC[C@@H]1C)C[C@@H]1C[C@@H](C/C=C(\C)[C@@H](O[C@H]3C[C@H](OC)[C@@H](O[C@H]4C[C@H](OC)[C@@H](O)[C@H](C)O4)[C@H](C)O3)[C@@H](C)/C=C/C=C3\CO[C@@H]4[C@H](O)C(C)=C[C@@H](C(=O)O1)[C@]34O)O2
active: [1] 0.732 | S. cerevisiae deletion strains, locus YDR363W, strain ESC2, stronger effect = lower value 0.613 | [2] 0.869
inactive: S. cerevisiae deletion strains, locus YAL040C, strain CLN3, stronger effect = lower value 1.01 | S. cerevisiae deletion strains, locus YCL061C, strain MRC1 (second series), stronger effect = lower value 0.948 | S. cerevisiae deletion strains, locus YER002W, strain NOP16, stronger effect = lower value 1.02 | S. cerevisiae deletion strains, locus YNL175C, strain NOP13, stronger effect = lower value 1.01 | S. cerevisiae deletion strains, locus YNL197C, strain WHI3, stronger effect = lower value 1.02 | S. cerevisiae deletion strains, locus YNL224C, strain SQS1, stronger effect = lower value 0.993 | S. cerevisiae deletion strains, locus YOR083W, strain WHI5 (second series), stronger effect = lower value 0.981
